About 7,900 targets were measured; listed, in parts, are those with a hit and a random draw of the rest. About 0.6% of all pairs of compound and target were hits. Unmarked numbers belong to inactive results.
Legend:
Assay in all cases: log2 fold change, soluble protein after heating vs DMSO (PISA); higher = thermal stabilisation; K562 cells, 10 uM, 30 min; active = over 0.2 and 3.5 SD of the protein, either way, in both replicates (recomputed)
[1] = compound: CC1=C(C=C(C=C1)NC(=O)C2=CC(=CC=C2)C(C)(C)C#N)NC3=CC4=C(C=C3)N=CN(C4=O)C
How it was run: (§1)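 K562 cells at 2×10^6 cells/mL were given 10 μM compound for 30 min. Aliquots then went through 3 min of heating across 48°C-58°C, were pooled, and were extracted in PBS with 0.5% NP-40 at 4°C, and the supernatant after 21,000xg for 90 min was quantified by TMTpro 16plex LC-MS/MS with channel sums equalised. Thermal stability relative to control samples, from duplicates, is given as log2 fold change.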

[2] = compound: CC1=C(C=C(C=C1)NC(=O)C2=CC(=CC=C2)N(C)C)NC(=O)C3=CC=C(C=C3)O
How it was run: as §1

[3] = compound: CC1=CC=C(C=C1)SC2=C3C=C(SC3=CN=C2)C(=O)N
How it was run: as §1

[4] = compound: CC1=NC(=CC=C1)C2=C(N=C(N2)C(C)(C)C)C3=CC4=NC=CN=C4C=C3
How it was run: as §1

Nexturastat A = compound: CCCCN(Cc1ccc(C(=O)NO)cc1)C(=O)Nc1ccccc1 [Nexturastat A]
How it was run: as §1

vemurafenib = compound: CCCS(=O)(=O)Nc1ccc(F)c(C(=O)c2c[nH]c3ncc(-c4ccc(Cl)cc4)cc23)c1F [vemurafenib]
How it was run: as §1

[5] = compound: CCCS(=O)(=O)Nc1ccc(F)c(C(=O)c2c[nH]c3ncc(Cl)cc23)c1F
How it was run: as §1

[6] = compound: CCCc1cc(C)[nH]c(=O)c1CNC(=O)c1cc(-c2ccnc(N3CCN(C)CC3)c2)cc2c1cnn2C(C)C
How it was run: as §1

givinostat = compound: CCN(CC)Cc1ccc2cc(COC(=O)Nc3ccc(C(=O)NO)cc3)ccc2c1 [givinostat]
How it was run: as §1

barasertib = compound: CCN(CCCOc1ccc2c(Nc3cc(CC(=O)Nc4cccc(F)c4)[nH]n3)ncnc2c1)CCOP(=O)(O)O [barasertib]
How it was run: as §1

Chain of UniProt Q9Y613 (Q9Y613 whole entry, looked up): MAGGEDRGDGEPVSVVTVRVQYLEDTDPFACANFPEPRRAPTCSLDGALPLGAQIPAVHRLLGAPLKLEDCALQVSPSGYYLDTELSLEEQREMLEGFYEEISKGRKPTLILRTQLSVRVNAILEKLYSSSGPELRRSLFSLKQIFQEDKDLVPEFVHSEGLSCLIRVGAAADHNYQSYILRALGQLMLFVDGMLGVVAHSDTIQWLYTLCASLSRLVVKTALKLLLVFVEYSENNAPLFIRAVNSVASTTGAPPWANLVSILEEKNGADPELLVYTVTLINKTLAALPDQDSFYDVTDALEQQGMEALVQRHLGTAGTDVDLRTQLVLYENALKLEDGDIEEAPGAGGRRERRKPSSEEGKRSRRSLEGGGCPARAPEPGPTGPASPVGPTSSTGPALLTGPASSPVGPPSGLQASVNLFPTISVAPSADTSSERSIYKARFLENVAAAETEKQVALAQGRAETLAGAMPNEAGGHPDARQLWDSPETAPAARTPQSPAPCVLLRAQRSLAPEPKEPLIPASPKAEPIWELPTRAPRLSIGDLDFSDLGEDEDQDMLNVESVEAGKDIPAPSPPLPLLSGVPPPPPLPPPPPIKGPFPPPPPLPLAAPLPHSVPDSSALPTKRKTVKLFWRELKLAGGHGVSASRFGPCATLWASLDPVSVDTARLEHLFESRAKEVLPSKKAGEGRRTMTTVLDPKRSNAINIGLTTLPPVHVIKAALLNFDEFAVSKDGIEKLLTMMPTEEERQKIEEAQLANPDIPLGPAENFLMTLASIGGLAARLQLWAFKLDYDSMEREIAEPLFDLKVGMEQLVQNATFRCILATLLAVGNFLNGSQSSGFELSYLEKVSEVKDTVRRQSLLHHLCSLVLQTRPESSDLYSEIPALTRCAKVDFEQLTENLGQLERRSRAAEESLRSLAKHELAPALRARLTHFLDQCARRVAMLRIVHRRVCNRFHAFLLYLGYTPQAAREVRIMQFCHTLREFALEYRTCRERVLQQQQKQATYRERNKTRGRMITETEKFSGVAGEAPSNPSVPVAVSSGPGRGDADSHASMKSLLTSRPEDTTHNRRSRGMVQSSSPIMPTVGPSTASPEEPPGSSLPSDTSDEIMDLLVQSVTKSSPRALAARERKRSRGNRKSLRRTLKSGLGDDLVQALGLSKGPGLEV
Chain of UniProt Q9Y3D6 (Q9Y3D6 whole entry, looked up): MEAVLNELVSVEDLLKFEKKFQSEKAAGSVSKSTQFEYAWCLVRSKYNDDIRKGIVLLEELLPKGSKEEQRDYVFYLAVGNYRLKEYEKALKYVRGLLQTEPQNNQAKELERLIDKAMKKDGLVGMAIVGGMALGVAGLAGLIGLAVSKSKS
Chain of UniProt O15347 (O15347 whole entry, looked up): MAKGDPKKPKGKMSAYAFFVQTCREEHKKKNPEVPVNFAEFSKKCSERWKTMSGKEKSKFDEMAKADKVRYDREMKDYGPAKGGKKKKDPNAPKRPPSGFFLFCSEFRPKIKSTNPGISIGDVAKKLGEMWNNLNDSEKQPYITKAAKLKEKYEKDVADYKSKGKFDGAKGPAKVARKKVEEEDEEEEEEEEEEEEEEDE
Chain of UniProt P55795 (P55795 whole entry, looked up): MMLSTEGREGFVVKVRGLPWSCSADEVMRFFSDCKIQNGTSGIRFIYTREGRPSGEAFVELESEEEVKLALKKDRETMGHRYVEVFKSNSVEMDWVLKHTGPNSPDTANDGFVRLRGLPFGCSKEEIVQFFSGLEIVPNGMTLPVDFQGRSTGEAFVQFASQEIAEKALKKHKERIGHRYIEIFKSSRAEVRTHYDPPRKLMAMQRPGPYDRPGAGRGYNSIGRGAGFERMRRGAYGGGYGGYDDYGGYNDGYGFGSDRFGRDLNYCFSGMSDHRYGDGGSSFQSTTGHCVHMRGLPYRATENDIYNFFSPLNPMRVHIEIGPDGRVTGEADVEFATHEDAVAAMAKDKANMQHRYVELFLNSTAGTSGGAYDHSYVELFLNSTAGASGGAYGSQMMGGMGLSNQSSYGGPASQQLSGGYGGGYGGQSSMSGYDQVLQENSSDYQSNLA
Chain of UniProt P14324 (P14324 whole entry, looked up): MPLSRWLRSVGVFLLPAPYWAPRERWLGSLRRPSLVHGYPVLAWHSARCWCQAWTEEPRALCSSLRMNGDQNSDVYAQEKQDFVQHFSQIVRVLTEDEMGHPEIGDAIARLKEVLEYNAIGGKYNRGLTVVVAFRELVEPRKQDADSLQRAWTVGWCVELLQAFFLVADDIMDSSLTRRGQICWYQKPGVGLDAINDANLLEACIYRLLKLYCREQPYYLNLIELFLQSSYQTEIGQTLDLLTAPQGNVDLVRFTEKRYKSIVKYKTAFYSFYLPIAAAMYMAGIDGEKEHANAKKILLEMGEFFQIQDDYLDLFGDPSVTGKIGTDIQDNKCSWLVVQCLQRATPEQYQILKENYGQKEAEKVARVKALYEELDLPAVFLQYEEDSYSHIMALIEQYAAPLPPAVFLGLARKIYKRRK
Chain of UniProt Q5JWF2 (Q5JWF2 whole entry, looked up): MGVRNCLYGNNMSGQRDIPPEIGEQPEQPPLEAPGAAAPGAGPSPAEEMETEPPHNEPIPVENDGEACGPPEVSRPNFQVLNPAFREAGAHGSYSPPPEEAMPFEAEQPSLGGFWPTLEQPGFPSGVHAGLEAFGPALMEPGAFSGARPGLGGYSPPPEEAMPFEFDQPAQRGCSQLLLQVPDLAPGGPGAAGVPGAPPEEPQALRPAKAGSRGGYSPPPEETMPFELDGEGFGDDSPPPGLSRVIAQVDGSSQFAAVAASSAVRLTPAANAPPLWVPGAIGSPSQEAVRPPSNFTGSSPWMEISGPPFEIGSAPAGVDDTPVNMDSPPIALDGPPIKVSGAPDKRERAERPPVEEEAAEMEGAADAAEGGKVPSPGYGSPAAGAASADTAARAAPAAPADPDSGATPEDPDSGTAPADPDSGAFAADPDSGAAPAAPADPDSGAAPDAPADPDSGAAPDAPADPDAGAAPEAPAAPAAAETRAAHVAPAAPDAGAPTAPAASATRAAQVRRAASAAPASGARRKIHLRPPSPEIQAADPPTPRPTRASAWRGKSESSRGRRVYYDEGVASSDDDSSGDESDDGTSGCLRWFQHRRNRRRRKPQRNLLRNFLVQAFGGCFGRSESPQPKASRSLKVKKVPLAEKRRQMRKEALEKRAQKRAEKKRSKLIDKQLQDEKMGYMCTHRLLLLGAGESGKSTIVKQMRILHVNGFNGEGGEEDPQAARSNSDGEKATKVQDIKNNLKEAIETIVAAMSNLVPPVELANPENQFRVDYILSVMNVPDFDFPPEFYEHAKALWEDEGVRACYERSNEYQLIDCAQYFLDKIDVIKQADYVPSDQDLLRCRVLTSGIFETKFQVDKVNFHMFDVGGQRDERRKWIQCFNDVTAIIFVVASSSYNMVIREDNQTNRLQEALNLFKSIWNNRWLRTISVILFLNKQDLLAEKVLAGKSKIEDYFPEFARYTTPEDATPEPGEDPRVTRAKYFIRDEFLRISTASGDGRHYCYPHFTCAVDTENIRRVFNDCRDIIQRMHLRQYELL
Chain of UniProt P85037 (P85037 whole entry, looked up): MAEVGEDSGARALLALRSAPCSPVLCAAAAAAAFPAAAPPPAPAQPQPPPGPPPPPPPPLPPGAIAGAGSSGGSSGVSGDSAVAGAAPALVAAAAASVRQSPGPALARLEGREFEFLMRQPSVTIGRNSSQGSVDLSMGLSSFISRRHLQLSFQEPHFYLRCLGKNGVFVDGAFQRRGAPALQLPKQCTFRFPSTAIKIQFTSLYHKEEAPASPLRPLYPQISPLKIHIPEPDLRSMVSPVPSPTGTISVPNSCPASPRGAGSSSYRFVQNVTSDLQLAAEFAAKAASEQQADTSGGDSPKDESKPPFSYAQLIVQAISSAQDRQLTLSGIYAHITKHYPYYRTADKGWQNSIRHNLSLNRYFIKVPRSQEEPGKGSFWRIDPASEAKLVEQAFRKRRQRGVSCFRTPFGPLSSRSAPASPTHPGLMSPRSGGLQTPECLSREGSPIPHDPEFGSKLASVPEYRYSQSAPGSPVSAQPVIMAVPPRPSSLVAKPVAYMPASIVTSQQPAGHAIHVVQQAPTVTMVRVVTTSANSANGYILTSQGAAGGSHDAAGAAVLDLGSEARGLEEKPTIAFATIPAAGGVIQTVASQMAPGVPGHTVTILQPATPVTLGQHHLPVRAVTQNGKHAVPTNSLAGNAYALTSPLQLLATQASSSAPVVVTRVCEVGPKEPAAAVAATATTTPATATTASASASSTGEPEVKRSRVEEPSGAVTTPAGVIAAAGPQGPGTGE
Chain of UniProt Q10472 (Q10472 whole entry, looked up): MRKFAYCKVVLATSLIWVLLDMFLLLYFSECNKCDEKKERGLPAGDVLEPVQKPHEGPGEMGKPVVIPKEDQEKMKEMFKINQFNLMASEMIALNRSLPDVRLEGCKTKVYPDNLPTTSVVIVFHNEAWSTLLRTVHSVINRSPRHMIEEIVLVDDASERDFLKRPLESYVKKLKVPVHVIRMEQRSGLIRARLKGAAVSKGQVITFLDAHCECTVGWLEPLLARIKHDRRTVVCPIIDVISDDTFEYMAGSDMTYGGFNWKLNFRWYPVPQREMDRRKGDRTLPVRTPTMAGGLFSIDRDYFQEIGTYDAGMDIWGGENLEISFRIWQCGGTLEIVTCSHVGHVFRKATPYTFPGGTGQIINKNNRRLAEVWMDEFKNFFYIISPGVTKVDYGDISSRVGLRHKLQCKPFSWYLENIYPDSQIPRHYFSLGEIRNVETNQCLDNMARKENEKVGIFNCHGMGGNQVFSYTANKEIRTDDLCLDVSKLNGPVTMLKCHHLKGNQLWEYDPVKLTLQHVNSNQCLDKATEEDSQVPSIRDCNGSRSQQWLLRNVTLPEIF
Chain of UniProt P0C0S5 (P0C0S5 whole entry, looked up): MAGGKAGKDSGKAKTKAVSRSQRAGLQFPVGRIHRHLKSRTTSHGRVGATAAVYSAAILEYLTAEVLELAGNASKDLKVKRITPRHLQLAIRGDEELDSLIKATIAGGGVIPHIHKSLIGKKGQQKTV
Chain of UniProt Q9H0R8 (Q9H0R8 whole entry, looked up): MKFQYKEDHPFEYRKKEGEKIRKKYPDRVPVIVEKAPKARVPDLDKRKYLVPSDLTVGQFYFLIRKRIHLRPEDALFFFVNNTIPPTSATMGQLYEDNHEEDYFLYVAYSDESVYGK

Target	log2 fold change [1]	log2 fold change [2]	log2 fold change [3]	log2 fold change [4]	log2 fold change (Nexturastat A)	log2 fold change (vemurafenib)	log2 fold change [5]	log2 fold change [6]	log2 fold change (givinostat)	log2 fold change (barasertib)
FDPS (UniProt P14324)	-0.061	-0.068	0.109	-0.077	0.068	0.034	-0.001	-0.005	0.156	0.081
HMG20A (UniProt Q9NP66)	-0.051	-0.009	-0.153	-0.016	0.033	0.027	0.016	0.149	0.03	0.024
IFI30 (UniProt P13284)	-0.043	0.043	0.018	-0.046	0.056	0.056	0.183	0.034	0.018	0.028
FHOD1 (UniProt Q9Y613)	-0.288	0.073	-0.063	-0.09	0.365	-0.002	-0.134	0.132	0.024	0.044
HMGB3 (UniProt O15347)	-0.012	0	0.006	0.011	-0.014	-0.083	0.011	0.202	-0.016	-0.008
GTF2E1 (UniProt P29083)	-0.005	-0.057	0.011	0.115	0.024	0.05	0.082	-0.006	0.091	0.166
FBXO7 (UniProt Q9Y3I1)	-0.048	-0.028	0.004	-0.014	0.047	0.017	-0.022	-0.026	0.03	0.02
GABARAPL1 isoform 2 (UniProt Q9H0R8)	-0.008	0.003	0.006	0.002	-0.013	-0.016	-0.025	-0.007	0.044	0.021
GINS2 (UniProt Q9Y248)	0.136	-0.168	0.099	0.147	0.174	0.102	0.029	0.021	-0.038	0.053
GPX4 (UniProt P36969)	-0.005	-0.068	0.095	0.06	-0.151	-0.019	0.005	-0.027	-0.451 (active)	-0.012
HSD17B12 (UniProt Q53GQ0)	0.094	0.032	0	0.022	-0.111	-0.006	-0.01	-0.141	-0.018	-0.04
FOXK1 (UniProt P85037)	0.323	-0.01	-0.362	-0.063	-0.091	0.097	0.182	-0.129	-0.025	-0.221
GSK3B isoform 2 (UniProt P49841)	0.015	-0.022	0.044	0.034	0.003	-0.008	-0.018	-0.066	-0.07	-0.017
FEN1 (UniProt P39748)	0.018	-0.08	0.045	0.057	-0.194	0.121	0.022	-0.03	0.096	0.088
GNAS (UniProt Q5JWF2)	0.105	-0.043	-0.014	-0.027	-0.01	0.034	-0.027	0.067	-0.036	-0.011
FERMT3 (UniProt Q86UX7)	0.019	-0.024	0.037	0.054	-0.013	0.036	0.083	0.03	0.048	0.019
GLUL (UniProt P15104)	-0.008	-0.003	0.055	-0.013	-0.02	-0.04	-0.084	-0.016	-0.082	0.004
GLB1 (UniProt P16278)	-0.051	-0.026	-0.033	-0.038	0.086	-0.017	-0.007	0.003	0.002	-0.027
IDH3A (UniProt P50213)	-0.029	-0.003	0.031	0.015	-0.084	0.009	-0.009	-0.014	-0.06	-0.006
HEXB (UniProt P07686)	0	0.029	0.028	0.022	-0.078	-0.003	-0.001	-0.019	-0.016	-0.015
HHEX (UniProt Q03014)	-0.03	0.045	-0.009	-0.055	0.05	-0.081	0	0.026	-0.026	-0.003
HNRNPUL2 (UniProt Q1KMD3)	0.009	0.008	-0.074	-0.032	0.109	-0.047	-0.027	-0.002	0.047	-0.027
HNRNPK isoform 2 (UniProt P61978)	0.034	0.004	-0.003	0.075	0.022	0.048	0.048	-0.031	0.063	0.024
FIS1 (UniProt Q9Y3D6)	-0.024	0.006	0	0	-0.018	0.048	-0.046	-0.009	-0.014	-0.027
GALNT1 (UniProt Q10472)	-0.004	0	0.03	0.067	0.001	0.02	-0.021	-0.055	0.003	0.007
HDAC7 isoform 5 (UniProt Q8WUI4)	-0.01	0.028	-0.043	-0.002	0.108	0	-0.009	-0.014	–	0
H2AZ1 (UniProt P0C0S5)	-0.051	0	-0.174	-0.01	0.75 (active)	-0.209	0.233	0.074	0.454	-0.083
GLS isoform 3 (UniProt O94925)	0.004	-0.119	-0.01	0.167	0.087	0.155	0.236	0.061	0.031	0.061
GNPAT (UniProt O15228)	-0.03	-0.046	0.007	0	-0.039	0.023	0.045	0.03	0.022	0.044
HNRNPH2 (UniProt P55795)	0.064	-0.027	0.079	0.058	0.044	0.048	0.208	0.095	0.109	0.014

From the supplement of paper PMC10849652
